Structures are written as SMILES. Hit rate of the full screen: of about 39,000 compounds, about 3,300 (8.5%) were called active. What follows is part of a selection rich in actives, with near analogues and random picks from the rest.

This experiment has as its system HepG2. The experiment can be described thus: cytotoxicity call (relative viability < 0.9). As to conditions: 10 µM.
Take `Cc1ccc(S(=O)(=O)Nc2ccc3c(c2)C(=O)N([C@@H](C)CO)C[C@@H](C)[C@@H](CN(C)S(=O)(=O)c2c(C)noc2C)O3)cc1`: the cytotoxicity call was “inactive”.

For `C[C@@H]1CN([C@@H](C)CO)S(=O)(=O)c2ccc(C#C[C@@H](C)O)cc2O[C@H]1CN(C)C(=O)CN(C)C`, the cytotoxicity call was “inactive”.

In the case of `F[C@H]1CCNC1`, the cytotoxicity call was “inactive”.

`CN(C)CC(=O)N[C@@H]1CC[C@H](CCNS(=O)(=O)c2ccccc2)O[C@H]1CO`: the cytotoxicity call was “inactive”.

On to `C[C@H](CO)N1C[C@H](C)[C@@H](CN(C)Cc2ccc(-c3ccccc3)cc2)Oc2ccc(NS(=O)(=O)c3ccc(F)cc3)cc2CC1=O`, for which the cytotoxicity call is “active”.

`Cc1noc(C)c1S(=O)(=O)Nc1ccc2c(c1)CC(=O)N([C@H](C)CO)C[C@H](C)[C@H](CN(C)Cc1ccc(-c3ccccc3)cc1)O2`: the cytotoxicity call is “inactive”.

As to `COc1ccc(CN(C)C[C@H]2OCCCC[C@@H](C)Oc3ccc(NC(=O)Nc4ccc(F)cc4)cc3C(=O)N([C@H](C)CO)C[C@@H]2C)cc1`, the cytotoxicity call is “inactive”.

Take `C[C@@H]1CCCCO[C@H](CN(C)C(=O)Nc2ccc3c(c2)OCO3)[C@H](C)CN([C@@H](C)CO)C(=O)c2cc(NC(=O)NC3CCCCC3)ccc2O1`: the cytotoxicity call was “inactive”.

For the molecule `Cc1ccc(S(=O)(=O)N(C)C[C@H]2Oc3ccc(NS(=O)(=O)c4ccc(F)cc4)cc3CC(=O)N([C@@H](C)CO)C[C@H]2C)cc1`, the cytotoxicity call was “inactive”.

On to `CC(=O)OC1CC2C(C)(C)C(O)CCC2(C)C2CCC3(C)C(c4ccoc4)OC(=O)C4OC43C12C` (stereo unspecified), for which the cytotoxicity call is “inactive”.

Regarding `C[C@H](CO)N1C[C@H](C)[C@@H](CN(C)Cc2ccccc2)OCc2ccccc2-c2c(n(C)c3ccccc23)C1=O`, the cytotoxicity call was “active”.

`C[C@@H]1CN([C@H](C)CO)C(=O)Cc2cc(NC(=O)Nc3ccccc3)ccc2O[C@H]1CN(C)Cc1ccc(Oc2ccccc2)cc1`: the cytotoxicity call is “active”.

For `C[C@H]1CN([C@@H](C)CO)S(=O)(=O)c2ccc(C#Cc3ccncc3)cc2O[C@H]1CN(C)S(=O)(=O)c1ccc(F)cc1`, the cytotoxicity call is “active”.

Regarding `O=C(C[C@H]1C[C@H]2c3cc(NC(=O)Nc4ccc(C(F)(F)F)cc4)ccc3O[C@H]2[C@H](CO)O1)NCc1cc(F)ccc1F`, the cytotoxicity call is “inactive”.

Regarding `O=C(C[C@@H]1CC[C@@H]2[C@H](COC[C@@H](O)CN2S(=O)(=O)c2ccc(Cl)cc2)O1)NCc1ccncn1`, the cytotoxicity call is “inactive”.

Consider `C[C@@H]1CN([C@H](C)CO)S(=O)(=O)c2ccc(C#Cc3cccnc3)cc2O[C@H]1CN(C)C(=O)Nc1ccc2c(c1)OCO2`, for which the cytotoxicity call was “inactive”.

For the molecule `COC(=O)c1c(C#N)c(N)nc2c1CCC2`, the cytotoxicity call is “inactive”.

On to `CC(C)OC(=O)[C@H](C)N[P@](=O)(OC[C@H]1O[C@@H](n2ccc(=O)[nH]c2=O)[C@@](C)(O)[C@@H]1O)Oc1ccccc1`, for which the cytotoxicity call is “inactive”.

With `C[C@H](CO)N1C[C@H](C)[C@@H](CN(C)C(=O)NC2CCCCC2)Oc2ccc(NC(=O)Nc3ccc(C(F)(F)F)cc3)cc2C1=O`, the cytotoxicity call was “inactive”.

With `COc1ccc(NC(=O)N(C)C[C@@H]2OCCCC[C@@H](C)Oc3ccc(NC(=O)NC(C)C)cc3C(=O)N([C@@H](C)CO)C[C@H]2C)cc1`, the cytotoxicity call is “inactive”.

On to `COc1cccc(S(=O)(=O)N(C)C[C@H]2Oc3ncc(C#CCC(C)C)cc3C(=O)N([C@@H](C)CO)C[C@@H]2C)c1`, for which the cytotoxicity call is “inactive”.

Turning to `CC(C)N(C)C(=O)c1cccc(NC(=O)c2ccncc2)c1OCCCN(C)Cc1ccc(Oc2ccccc2)cc1`, the cytotoxicity call is “inactive”.

On to `C[C@@H]1CN([C@H](C)CO)C(=O)c2c(c3ccccc3n2C)-c2ccccc2CO[C@@H]1CN(C)S(=O)(=O)c1ccc(C(F)(F)F)cc1`, for which the cytotoxicity call is “inactive”.

`COc1cccc(NC(=O)N(C)C[C@H]2Oc3cc(C#CC4(O)CCCC4)ccc3S(=O)(=O)N([C@@H](C)CO)C[C@@H]2C)c1`: the cytotoxicity call is “inactive”.

For `C[C@@H]1CN([C@@H](C)CO)C(=O)c2cc(NC(=O)Nc3ccc(F)cc3)ccc2O[C@H]1CN(C)CC1CCCCC1`, the cytotoxicity call was “inactive”.

`O=C(C[C@H]1C=C[C@H](NC(=O)c2cccnc2)[C@@H](CO)O1)NCCN1CCCCC1`: the cytotoxicity call is “active”.

`CC(/C=C/C(=O)NO)=C\c1ccccc1OCc1cn(CC[C@@H]2OC(=O)[C@H](Cc3ccccc3)N3CC4=C[C@@H](C5CC5)n5c(=O)n(C)c(=O)n5[C@H]4[C@H]23)nn1`: the cytotoxicity call is “inactive”.

As to `C[C@H](CO)N1C[C@H](C)[C@@H](CN(C)Cc2ccc(C(=O)Nc3ccccc3N)cc2)Oc2ccc(NC(=O)Nc3ccc(F)cc3)cc2C1=O`, the cytotoxicity call was “inactive”.

Take `C[C@H](CO)N1C[C@H](C)[C@@H](CN(C)Cc2ccccc2)OCCCC[C@H](C)Oc2ccc(NC(=O)Nc3ccccc3)cc2C1=O`: the cytotoxicity call was “inactive”.

In the case of `COc1ccccc1S(=O)(=O)N(C)C[C@@H]1OCc2cn(nn2)CCCC(=O)N([C@H](C)CO)C[C@H]1C`, the cytotoxicity call was “inactive”.

As for `C[C@@H]1CN([C@H](C)CO)C(=O)c2cc(C3=CCCC3)cnc2O[C@@H]1CN(C)S(=O)(=O)c1cn(C)cn1`, the cytotoxicity call is “inactive”.

Take `CCCCCCc1ccc(O)cc1O` [listing 1 of 2 here]: the cytotoxicity call was “inactive”.

`C[C@@H]1CCCCO[C@@H](CN(C)Cc2ccc3c(c2)OCO3)[C@@H](C)CN([C@@H](C)CO)C(=O)c2cc(NC(=O)NC3CCCCC3)ccc2O1`: the cytotoxicity call is “inactive”.

As for `Cc1noc(C)c1NC(=O)N(C)C[C@H]1Oc2ccc(NC(=O)Nc3ccc(C(F)(F)F)cc3)cc2CC(=O)N([C@@H](C)CO)C[C@@H]1C`, the cytotoxicity call was “inactive”.

On to `C[C@@H]1CN([C@H](C)CO)C(=O)Cc2cc(NC(=O)Cn3cnnn3)ccc2O[C@H]1CN(C)C(=O)Nc1ccc2c(c1)OCO2`, for which the cytotoxicity call is “inactive”.

As for `CCC(=O)OCC(=O)C1(OC(=O)CC)C(C)CC2C3CCC4=CC(=O)C=CC4(C)C3(Cl)C(O)CC21C` (stereo unspecified), the cytotoxicity call was “inactive”.

Consider `C[C@H]1CN([C@@H](C)CO)C(=O)c2cc(NC(=O)Nc3ccc4c(c3)OCO4)ccc2O[C@H]1CN(C)S(C)(=O)=O`, for which the cytotoxicity call was “inactive”.

On to `C[C@H]1CN([C@@H](C)CO)C(=O)c2cccc(NS(=O)(=O)c3ccccc3)c2O[C@H]1CN(C)Cc1ccc(Oc2ccccc2)cc1`, for which the cytotoxicity call was “inactive”.

Regarding `Cc1c(N2CCCC2)cc2c(c1-n1cccc1)C(C)(C)CC2(C)C`, the cytotoxicity call was “inactive”.

`C[C@@H]1CN([C@H](C)CO)C(=O)c2cc(NC(=O)Nc3ccccc3)ccc2O[C@@H](C)CCCCO[C@@H]1CN(C)C(=O)Cc1ccccc1`: the cytotoxicity call was “inactive”.

Turning to `COc1ccc2c(=O)cc(-c3ccccc3OC)oc2c1`, the cytotoxicity call is “inactive”.

With `C[C@H]1CCCCO[C@H](CN(C)S(=O)(=O)c2cccs2)[C@@H](C)CN([C@@H](C)CO)C(=O)c2cc(NS(=O)(=O)c3cn(C)cn3)ccc2O1`, the cytotoxicity call was “inactive”.

Turning to `C[C@@H]1CN([C@H](C)CO)C(=O)c2cc(C#CC3(O)CCCC3)cnc2O[C@H]1CN(C)S(=O)(=O)c1ccccc1`, the cytotoxicity call was “inactive”.

`COc1ccc(S(=O)(=O)N(C)C[C@@H]2OCCCC[C@@H](C)Oc3ccc(NC(=O)Nc4c(C)noc4C)cc3C(=O)N([C@@H](C)CO)C[C@H]2C)cc1`: the cytotoxicity call is “inactive”.

On to `Nc1ccc2cc3ccc(N)cc3nc2c1.O=S(=O)(O)O`, for which the cytotoxicity call was “active”.

For the molecule `C[C@@H]1CN([C@@H](C)CO)C(=O)c2cccc(NS(C)(=O)=O)c2O[C@H]1CN(C)Cc1ccc2c(c1)OCO2`, the cytotoxicity call is “inactive”.

For the molecule `COc1ccc(S(=O)(=O)Nc2ccc3c(c2)C(=O)N([C@@H](C)CO)C[C@H](C)[C@H](CN(C)Cc2ccc(C(=O)O)cc2)OCCCC[C@@H](C)O3)cc1`, the cytotoxicity call is “inactive”.

As to `Cc1ccc(S(=O)(=O)Nc2ccc3c(c2)C(=O)N([C@H](C)CO)C[C@H](C)[C@@H](CN(C)Cc2ccc(Cl)c(Cl)c2)O3)cc1`, the cytotoxicity call was “active”.

Consider `C[C@@H]1CN([C@H](C)CO)C(=O)c2cccc(NC(=O)C3CCCCC3)c2O[C@H]1CN(C)Cc1ccc(C(=O)Nc2ccccc2N)cc1`, for which the cytotoxicity call is “inactive”.

`CN1CCN2c3ccccc3Cc3ccccc3C2C1.Cl` (stereo unspecified): the cytotoxicity call is “inactive”.

`COc1ccc([Si](C)(C)[C@H]2[C@H](CC(=O)N(CCO)Cc3ccccc3)O[C@@]3(C(=O)N(Cc4ccc(N5C(=O)c6cccc7cccc5c67)cc4)c4ccccc43)[C@@H]2C)cc1`: the cytotoxicity call is “active”.

Consider `C[C@H]1CN([C@@H](C)CO)C(=O)c2cc(NC(=O)Nc3cccc4ccccc34)ccc2O[C@H]1CN(C)Cc1ccc(C(=O)Nc2ccccc2N)cc1`, for which the cytotoxicity call was “inactive”.

In the case of `C[C@H]1CCCCO[C@H](CN(C)C(=O)Nc2ccc(C(F)(F)F)cc2)[C@@H](C)CN([C@@H](C)CO)C(=O)c2cc(NC(=O)CCC(F)(F)F)ccc2O1`, the cytotoxicity call was “active”.

`CN1CCN(C(=O)C[C@@H]2CC[C@H]3[C@@H](COc4ccc(NC(=O)c5cccs5)cc4C(=O)N3C)O2)CC1`: the cytotoxicity call was “inactive”.

On to `COc1ccc(S(=O)(=O)N(C)C[C@H]2Oc3ccc(NC(=O)c4ccncc4)cc3C(=O)N([C@@H](C)CO)C[C@@H]2C)cc1`, for which the cytotoxicity call is “inactive”.

With `C=CCNc1ncnc2c1cnn2C`, the cytotoxicity call was “inactive”.

As for `C[C@@H]1CN([C@@H](C)CO)C(=O)c2cc(NS(=O)(=O)c3ccc(Cl)cc3)ccc2O[C@H]1CN(C)Cc1ccc(Cl)c(Cl)c1`, the cytotoxicity call is “active”.

Turning to `CC(C)NC(=O)N(C)C[C@@H]1Oc2ccc(NC(=O)NC3CCCCC3)cc2C(=O)N([C@@H](C)CO)C[C@H]1C`, the cytotoxicity call is “inactive”.

As for `C[C@@H]1CN([C@H](C)CO)C(=O)c2cccc(NS(=O)(=O)c3ccccc3)c2O[C@@H]1CN(C)S(=O)(=O)c1cccs1`, the cytotoxicity call is “inactive”.

Regarding `NC(=O)Cn1nnc(-c2ccccc2)n1`, the cytotoxicity call was “inactive”.

Regarding `C[C@H]1CN([C@@H](C)CO)C(=O)c2cc(NC(=O)Cn3cnnn3)ccc2O[C@@H]1CN(C)S(C)(=O)=O`, the cytotoxicity call is “inactive”.

On to `C[C@H](CO)N1C[C@H](C)[C@H](CN(C)Cc2ccc(C(F)(F)F)cc2)OCc2ccccc2-c2c(n(C)c3ccccc23)C1=O`, for which the cytotoxicity call is “inactive”.

With `C[C@@H]1CCCCO[C@@H](CN(C)C(=O)Cc2ccccc2)[C@H](C)CN([C@@H](C)CO)C(=O)c2cc(NS(=O)(=O)c3cccs3)ccc2O1`, the cytotoxicity call is “inactive”.

On to `C[C@@H]1CN([C@H](C)CO)C(=O)c2cccc(NC(=O)CCCCCC(=O)Nc3ccccc3N)c2O[C@H]1CN(C)Cc1ccc(Oc2ccccc2)cc1`, for which the cytotoxicity call is “inactive”.

In the case of `C[C@@H]1CN([C@@H](C)CO)C(=O)c2cc(NC(=O)Nc3cccc4ccccc34)ccc2O[C@H]1CN(C)C(=O)Nc1ccc(F)cc1`, the cytotoxicity call is “inactive”.

In the case of `C[C@H](CO)N1C[C@H](C)[C@@H](CN(C)Cc2ccc(C(F)(F)F)cc2)Oc2ccc(NC(=O)Cc3cn(C)c4ccccc34)cc2C1=O`, the cytotoxicity call is “inactive”.

Regarding `CCS(=O)(=O)N1C[C@]2(C1)CN([C@@H](CO)c1c2c2ccc(cc2n1C)OC)C(=O)c1ccc(cc1)F`, the cytotoxicity call was “inactive”.

As to `C[C@H]1CCCCO[C@H](CN(C)C(=O)Nc2ccccc2)[C@@H](C)CN([C@@H](C)CO)C(=O)c2cc(NS(=O)(=O)c3ccc(Cl)cc3)ccc2O1`, the cytotoxicity call was “inactive”.

As to `CCCCCCc1ccc(O)cc1O` [listing 2 of 2 here], the cytotoxicity call is “active”.

As to `C[C@@H]1CN([C@H](C)CO)C(=O)c2cccc(NS(=O)(=O)c3ccc(F)cc3)c2O[C@@H]1CN(C)Cc1ccncc1`, the cytotoxicity call was “inactive”.

As to `C[C@@H]1CN([C@H](C)CO)S(=O)(=O)c2ccc(C#CCC3CCCC3)cc2O[C@@H]1CN(C)C(=O)CN(C)C`, the cytotoxicity call was “inactive”.

The record behind these values is the antibiotic and cytotoxicity screens of Wong et al. (2023).
